Laboratory results taken from PubChem BioAssay AID1029 (Sanford-Burnham Center for Chemical Genomics, 2008).
In all, about 110,000 compounds went through this assay and about 80 (0.07%) were called active. This is one part of a sample in which actives are shown more often than they occur.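 How the source made its calls: active means inhibition above the mean of the plate negative controls plus 5 SD (cut at about 13% in these data); inactive means the rest.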

Assay: inhibitors of macrophage phagocytosis, primary screen, imaging, J774A.1 cells, IgG beads (AID 1029);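 further: phagocytic index as fraction of beads internalized from green versus red external bead signal; plate controls were DMSO negative control for no effect and cytochalasin-D positive control for full effect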
Conditions: J774A.1 macrophage IgG-bead phagocytosis, at 5 µM, stronger effect = higher value

Question: With Cc1cccc(-c2nc3ccccc3c(=O)n2NC(=O)Cc2ccc(Cl)cc2)c1 as the compound, how does the inhibition read?
Answer: -9.34% (inactive)

Question: For Cc1nn(Cc2ccc(Cl)cc2)c(Cl)c1/C=N/NC(=O)c1cccnc1, which inhibition is on record?
Answer: -2.24% (inactive)

Question: For C/C(=N\N1CCN(Cc2ccc(C)cc2)CC1)c1ccco1, which inhibition is on record?
Answer: -3.06% (inactive)

Question: Which inhibition does the source give for COc1ccc(C/C(C)=N/NC(=O)c2cc(C)oc2C)cc1 here?
Answer: -3.05% (inactive)

Question: Which inhibition does the source give for CCc1ccc(-c2cc(C(=O)NN3CCN(C)CC3)c3ccccc3n2)cc1 here?
Answer: -2.84% (inactive)

Question: Which inhibition does the source give for Cc1ccccc1Cn1nc(C)c(NC(=O)C(F)(F)F)c1C here?
Answer: -2.43% (inactive)

Question: With CN(C)c1ccc(/C=N/NC(=O)c2ccc(Cn3cc(Br)cn3)o2)cc1 as the compound, how does the inhibition read?
Answer: -0.35% (inactive)

Question: With COc1cc(C2C(N3C(=O)c4ccccc4C3=O)C(=O)N2c2ccc(C)c(C)c2)cc(OC)c1OC (stereo not given) as the compound, how does the inhibition read?
Answer: -9.54% (inactive)

Question: With NC1=C([N+](=O)[O-])C(c2ccccc2)C2=C(CCCC2=O)O1 (stereo not given) as the compound, how does the inhibition read?
Answer: -3.95% (inactive)

Question: Which inhibition does the source give for Cc1ccc(C(=O)/C=C/Nc2ccc(S(=O)(=O)Nc3onc(C)c3C)cc2)cc1 here?
Answer: 4.08% (inactive)

Question: Which inhibition does the source give for O=C1CCCC(O)=C1N=Nc1ccc2ncsc2c1 here?
Answer: 105% [artifact] (active)

Question: Which inhibition does the source give for COc1ccc(/C=C/C(=O)OCC(=O)NCc2cccs2)cc1OC here?
Answer: -8.33% (inactive)

Question: Which inhibition does the source give for COc1cc(/C=C/C(=O)O)cc(S(=O)(=O)Nc2ccccc2SC)c1OC here?
Answer: -5.74% (inactive)

Question: For CCOc1ccc(C(=O)NC(=S)Nc2ccc(NC(=O)C(C)C)cc2)cc1[N+](=O)[O-], which inhibition is on record?
Answer: -0.7% (inactive)

Question: Which inhibition does the source give for Cc1ccc(N(Cc2cc3ccccc3[nH]c2=O)C(=O)c2cccs2)cc1 here?
Answer: 0.22% (inactive)

Question: With CC1=C(C)CC(C(=O)NNC(=O)c2csc3c2CCC(C(C)(C)C)C3)C(C(=O)O)C1 (stereo not given) as the compound, how does the inhibition read?
Answer: -3.56% (inactive)

Question: Which inhibition does the source give for CCCn1c(=O)c2c(C(F)(F)F)cc(-c3cccs3)nc2n(CCC)c1=O here?
Answer: 1.31% (inactive)

Question: For COc1cc(/C=C/C(=O)N2c3ccccc3Sc3ccc(C(F)(F)F)cc32)cc(OC)c1OC, which inhibition is on record?
Answer: -3.45% (inactive)

Question: With CC(=O)c1c(C)n([O-])c2ccccc2[n+]1=O as the compound, how does the inhibition read?
Answer: 79.2% (active)

Question: For Cc1nc2c(C(=O)NCc3cccs3)cnn2c(C)c1Cc1ccc(F)cc1, which inhibition is on record?
Answer: -10.6% (inactive)

Question: With S=C(NCCc1ccccc1)NCC1CCCO1 (stereo not given) as the compound, how does the inhibition read?
Answer: 2.03% (inactive)

Question: With NS(=O)(=O)c1ccc(N=Cc2ccc(Br)s2)cc1 as the compound, how does the inhibition read?
Answer: -3.71% (inactive)

Question: For COCCNC(=O)c1ccccc1NS(=O)(=O)c1ccc(C)c([N+](=O)[O-])c1, which inhibition is on record?
Answer: -2.99% (inactive)

Question: Which inhibition does the source give for O=C(NNC(=S)NCc1ccccc1)c1ccc(OC(F)F)cc1 here?
Answer: -3.86% (inactive)

Question: With COc1ccc(C(=O)CSc2nnc(NC(=O)C3CC(=O)N(c4cccc(OC)c4)C3)s2)cc1 (stereo not given) as the compound, how does the inhibition read?
Answer: 6.45% (inactive)

Question: Which inhibition does the source give for Cc1nc(-c2ccccc2)cn2c1nc1ccccc12 here?
Answer: -5.21% (inactive)

Question: With Cn1cnc(C(F)(F)F)c1-c1ccc([N+](=O)[O-])cc1 as the compound, how does the inhibition read?
Answer: -12.1% (inactive)

Question: With Cc1ccc(-n2[nH]c(C)c(/C=N/NC(=O)c3cccc([N+](=O)[O-])c3)c2=O)cc1C as the compound, how does the inhibition read?
Answer: -4.72% (inactive)

Question: Which inhibition does the source give for O=C(CN1CCSCC1)N/N=C/c1ccc(F)cc1 here?
Answer: -0.8% (inactive)

Question: With COC(C(=O)NCc1ccccc1C)c1ccccc1 (stereo not given) as the compound, how does the inhibition read?
Answer: -6.05% (inactive)

Question: With O=C(NNC(=O)c1cc2c(s1)CCCC2)c1ccccc1 as the compound, how does the inhibition read?
Answer: -4.32% (inactive)

Question: Which inhibition does the source give for Nc1nc(NC(=O)/C=C/c2ccccc2)nn1-c1ccccc1 here?
Answer: -0.41% (inactive)

Question: With COc1cc(C(=O)NNC(=O)c2ccc(S(=O)(=O)N3CCCCC3)cc2)cc(OC)c1OC as the compound, how does the inhibition read?
Answer: -4.43% (inactive)

Question: For CC(C)C(C)(C#N)NC(=O)CSc1nc2scc(-c3ccccc3)c2c(=O)[nH]1 (stereo not given), which inhibition is on record?
Answer: -2.01% (inactive)

Question: For CCCNC(=O)NC(=O)COC(=O)CC(NC(N)=O)c1ccc(Cl)cc1 (stereo not given), which inhibition is on record?
Answer: -1.97% (inactive)

Question: With Cc1cc(C(=O)NNC(=S)NC(C)c2ccccc2)cs1 (stereo not given) as the compound, how does the inhibition read?
Answer: -2.01% (inactive)

Question: Which inhibition does the source give for Cc1[nH]n(-c2ccccc2)c(=O)c1/C=N/NC(=O)c1ccoc1C here?
Answer: 3.58% (inactive)

Question: Which inhibition does the source give for CC(=O)Nc1cccc(/C(C)=N/NC(=O)c2c(-c3ccccc3Cl)noc2C)c1 here?
Answer: -2.62% (inactive)

Question: Which inhibition does the source give for Cc1ccc(C)c(NC(=O)CCC(=O)NNC(=O)c2cccs2)c1 here?
Answer: 1.58% (inactive)

Question: Which inhibition does the source give for CCCCC(=O)Nc1ccc(C(=O)Nc2cc(C(F)(F)F)ccc2Cl)cc1 here?
Answer: -2.66% (inactive)

Question: With COc1ccccc1OCc1ccc(C(=O)N2CCN(C)CC2)o1 as the compound, how does the inhibition read?
Answer: 0.11% (inactive)

Question: With COc1ccc(/C=N/NC(=O)c2ccc(Cl)cc2)cc1COC(C)=O as the compound, how does the inhibition read?
Answer: -2.06% (inactive)

Question: With O=C(Cn1cc(C(F)(F)F)ccc1=O)N/N=C/c1ccc(Cl)cc1Cl as the compound, how does the inhibition read?
Answer: -1.82% (inactive)

Question: With Cc1ccc2c(c1)C1CN(C)CCC1N2C(=O)c1ccccc1NS(=O)(=O)c1ccc(F)cc1C (stereo not given) as the compound, how does the inhibition read?
Answer: -3.92% (inactive)

Question: Which inhibition does the source give for CC(=O)Nc1ccc(/C(C)=N/NC(=O)CN(c2ccccc2Br)S(C)(=O)=O)cc1 here?
Answer: -1.53% (inactive)

Question: Which inhibition does the source give for COC(=O)c1c(NC(=O)CN2CCN(S(=O)(=O)c3ccccc3[N+](=O)[O-])CC2)sc2c1CCC(C)C2 (stereo not given) here?
Answer: -4.89% (inactive)

Question: With CCc1ccc(NC(=O)CC2C(=O)NCCN2C(=S)Nc2ccccc2)cc1 (stereo not given) as the compound, how does the inhibition read?
Answer: 0.25% (inactive)

Question: With COc1ccc(C(=O)COC(=O)c2ccc3ccccc3n2)cc1 as the compound, how does the inhibition read?
Answer: -5.54% (inactive)

Question: Which inhibition does the source give for O=C(/C=C/NCc1ccc(F)cc1)c1ccccc1 here?
Answer: -1.23% (inactive)

Question: For O=C(/C=C\c1cn(-c2ccccc2)nc1-c1cccs1)N1CCOCC1, which inhibition is on record?
Answer: -5.61% (inactive)

Question: For O=C(CSc1nnc(-c2ccncc2)o1)NCc1ccc(Cl)cc1, which inhibition is on record?
Answer: -5.78% (inactive)

Question: For CC(=O)NC(Cc1ccccc1)C(=O)NC1CCN(c2ncccc2[N+](=O)[O-])CC1 (stereo not given), which inhibition is on record?
Answer: 1.47% (inactive)

Question: For COc1cccc(NC(=S)NCc2ccco2)c1, which inhibition is on record?
Answer: -4.01% (inactive)

Question: For O=C(CNS(=O)(=O)c1ccccc1)NCC(=O)OCc1ccccc1F, which inhibition is on record?
Answer: -3.58% (inactive)

Question: With CCCCN(CC)C(=S)Nc1ccc2nc3n(c(=O)c2c1)CCCCC3 as the compound, how does the inhibition read?
Answer: -7.14% (inactive)

Question: For COc1ccc([C@H]2[C@H](C(C)=O)N3N=Cc4ccccc4C3C23C(=O)OC(C)(C)OC3=O)cc1 (stereo not given in full), which inhibition is on record?
Answer: 5.33% (inactive)

Question: For COc1ccc(OCc2cn3c(C)cc(C)nc3n2)cc1, which inhibition is on record?
Answer: -0.34% (inactive)

Question: Which inhibition does the source give for Cc1ccccc1C1=NC(C(F)(F)F)(C(F)(F)F)c2c(n(-c3ccc(F)cc3)c(=O)[nH]c2=O)N1 here?
Answer: -2.94% (inactive)

Question: Which inhibition does the source give for O=C(NC(=S)Nc1cc(C(F)(F)F)ccc1N1CCOCC1)c1ccc(-c2cccc(Cl)c2)o1 here?
Answer: -11.9% (inactive)

Question: With COC(=O)c1ccccc1NC(=S)NC(=O)c1ccccc1F as the compound, how does the inhibition read?
Answer: -2.31% (inactive)
